# This is a sample that favours compounds with a hit; in the whole collection about 5.6% have one here.
# PHOSPHO1 inh – blocks human PHOSPHO1 phosphatase activity | 1.1% of 290,000 active | inhibition, % at 13.3 µM | Q8TCT1 | recombinant PHOSPHO1, absorbance phosphatase assay; in the data active = inhibition above about 60%
# Target sequence (Q8TCT1 whole entry, looked up): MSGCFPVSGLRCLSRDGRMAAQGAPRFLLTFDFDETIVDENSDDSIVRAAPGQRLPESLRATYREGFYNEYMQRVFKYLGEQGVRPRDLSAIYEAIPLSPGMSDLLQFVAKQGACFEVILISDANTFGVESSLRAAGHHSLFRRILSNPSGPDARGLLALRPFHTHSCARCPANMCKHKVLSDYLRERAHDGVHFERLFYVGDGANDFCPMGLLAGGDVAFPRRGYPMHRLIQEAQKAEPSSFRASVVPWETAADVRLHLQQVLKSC
# Cardio protect – myocardial damage modulation in H9c2 cells | 0.63% of 360,000 active | protection from H2O2 cell death, % at 20 µM | H9c2 cardiomyocytes, H2O2 injury protection, ATPLite, 2 h;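 active = compounds giving at least 50% protection of heart cells from peroxide-induced death in the single-dose screen, raw or plate-pattern-corrected value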;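 note: 0% = DMSO wells with peroxide and 100% = DMSO wells without peroxide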
# PfM18AAP inh – PfM18AAP enzyme inhibition. 1.2% of 290,000 active. recombinant PfM18AAP, H-Glu-NHMec fluorogenic cleavage. inhibition, % at 7.35 µM;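 active = inhibition above the campaign mean inhibition over all tested compounds plus 3 SD, cut at about 28% in these data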;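 note: 0% = plate median of test compound wells and 100% = 2 mM ZnCl2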
# PfG6PD inh – PfG6PD (Plasmodium falciparum) enzyme inhibition | PfGluPho enzyme, NADPH resazurin-diaphorase fluorescence | inhibition, % at 20 µM | 0.78% of 350,000 active | AID 504690;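 active = inhibition reaching at least a set limit at 20 µM in the primary screen, cut at about 59% in these data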;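 note: 0% = DMSO wells with substrate and 100% = DMSO wells lacking glucose-6-phosphate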
# ALR inh – blocks human ALR sulfhydryl oxidase activity; P55789; purified ALR, DTT oxidation, H2O2 HRP-luminol luminescence; 3.8% of 290,000 active; inhibition, % (concentration not given with the values);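 active = mean replicate inhibition above about 79%, with every replicate also reaching it, limit read from the data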
# Target sequence (P55789 whole entry, looked up): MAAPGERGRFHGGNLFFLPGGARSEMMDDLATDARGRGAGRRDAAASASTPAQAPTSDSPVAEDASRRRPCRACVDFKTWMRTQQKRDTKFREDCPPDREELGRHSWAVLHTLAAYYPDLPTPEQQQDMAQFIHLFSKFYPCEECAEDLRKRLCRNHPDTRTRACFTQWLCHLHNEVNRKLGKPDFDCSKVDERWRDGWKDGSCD
# Numbers without * were called inactive; ? = inconclusive; . = no result shown.
SMILES,PHOSPHO1 inh,Cardio protect,PfM18AAP inh,PfG6PD inh,ALR inh
CC1(C)SC(C)(C)N(C=O)C1C(=O)O (configuration not stated),.,6,.,-1,.
O=c1oc2cc(O)ccc2c2ccccc12,16,12,-2,9,88*
COCCn1c(SCC(=O)c2cccc(OC)c2)nnc1-c1ccco1,32,-11,2,-6,93*
Cc1noc(C)c1S(=O)(=O)Nc1ccc2c(c1)C(=O)N([C@@H](C)CO)C[C@H](C)[C@@H](CN(C)Cc1ccc(C(F)(F)F)cc1)OCCCC[C@H](C)O2,.,-11,.,33,.
O=C(CCc1ccccc1O)N/N=C/c1ccc(Sc2cccc3cccnc23)o1,98*,-8,7,42,8
CC(Oc1ccc(Cl)cc1Cl)C(=O)Nc1ccc(O)cc1 (configuration not stated),18,-6,5,1,98*
CC(C)(C)NC(=O)COC(=O)c1ccc(NC(=O)CC#N)cc1,32,-1,5,-9,99*
CN1CCN(c2ccccc2NC(=O)c2ccc(-c3cccc([N+](=O)[O-])c3)o2)CC1,-12,77*,4,0,-14
Cc1ccc(N2C(=O)CSC2c2ccccn2)cc1Cl (configuration not stated),19,-1,-11,4,99*
CC(=O)N1NC(=Nc2ccccc2)SC1(C)C,16,-30,2,5,98*
C=CCn1c(N)c(C(=O)Nc2ccccc2OC)sc1=S,21,2,1,9,98*
CC(C)c1ccc(NC2CCCN(C(=O)c3ccnc(Cl)c3)C2)cc1 (configuration not stated),40,-2,-1,5,54
O=C(O)c1ccc(-c2nc(-c3ccccc3)cs2)cc1,-38,5,-8,-15,95*
COc1cccc(CN2CCNC(=O)C2CC(=O)N(C)C2CCOCC2)c1OC (configuration not stated),66*,5,7,0,-30
Cc1cc(N2CCOCC2)nc(-c2ccc([N+](=O)[O-])cc2)n1,37,-1,-3,5,100*
CS(=O)(=O)N(CC(=O)NCCSCc1cccc(Cl)c1)c1ccccc1F,29,-3,-19,-1,-12
Cc1ccc(NCc2ccc([N+](=O)[O-])s2)cc1,29,-5,1,25,98*
Nc1nnnn1-c1cccc([N+](=O)[O-])c1,.,0,.,7,.
COc1cccc(-c2nc(CCl)cs2)c1,4,0,-4,-6,99*
CCC1(C)N=C(N)Nc2nc3cc(C)c(C)cc3n21 (configuration not stated),16,4,0,-11,99*
Cc1ccc(NC(=S)N2CCN(Cc3ccccc3)CC2)cc1,14,-8,-2,-5,-5
CC(=O)C1=CCC(c2cccc(Cl)c2)N(S(=O)(=O)c2ccc(C)cc2)C1 (configuration not stated),.,-2,.,.,.
COC(=O)[C@H](Cc1ccccc1)NC(=O)NCCc1ccccc1F,36,-6,-10,-5,-15
CCCOc1ccc(CSC(=N)N)cc1C(=O)OC,-48,-5,3,-11,99*
O=C(CCN1CCCCCC1)c1ccccc1,18,-27,16,10,91*
SMILES,PHOSPHO1 inh,Cardio protect,PfM18AAP inh,PfG6PD inh,ALR inh
COc1ccc(N2CCN(CCCNC(=O)Cn3c(=O)c4cccn4c4ccccc43)CC2)cc1,3,17,9,-2,?
CCOCCCNc1nc(C)nc2c1nnn2Cc1c(F)cccc1Cl,65*,3,-2,-2,-5
O=C(NC1CC1)c1cccc(NC(=O)C2CCN(S(=O)(=O)c3ccccc3C(F)(F)F)CC2)c1,.,16,.,-2,.
N#CCCn1cc(C=C(C#N)C#N)c(-c2ccc(Cl)cc2)n1,60*,0,7,-7,-1
Cc1cc(=S)c2ccccc2[nH]1,-74,0,8,43,-2
O=C(CN1CC(=O)Oc2ccccc21)OCC(=O)c1ccc(F)cc1,12,-4,28,-21,.
O=C1CC(Nc2ccc(N3CCOCC3)cc2)C(=O)N1C1CCCCC1 (configuration not stated),5,9,14,18,99*
Cc1ccc(/C=C2/NC(=O)N(Cc3ccccc3)C2=O)s1,14,1,-4,7,-4
COc1cc(S(=O)(=O)Nc2ccc3nc(C)sc3c2)ccc1NC(C)=O,.,-11,.,8,-18
N#CC1=C(N)SC(N)=C(C#N)C1CCC1CCCCC1,37,.,32*,.,13
Cc1nnn(-c2nonc2N)c1C(=O)N/N=C/c1cccc2ccccc12,-12,9,-1,7,-10
CCn1c(SCC(=O)NC(=O)Nc2ccc3c(c2)OCCO3)nnc1-c1cccs1,65*,-2,-2,11,.
Cc1nnc(NC(=O)CSc2cn(CCNC(=O)c3ccccc3)c3ccccc23)s1,-3,10,5,-11,72
COc1ccc(-c2nc3cnccn3c2Nc2ccc(C)cc2)cc1,10,-6,-10,12,86*
Cc1cc(C)c(C#N)c(SCC(=O)Nc2ccc(S(=O)(=O)Nc3onc(C)c3C)cc2)n1,-14,3,-2,-17,96*
CCn1nc(NS(=O)(=O)c2ccccc2)c2cc3ccc(C)cc3nc21,59,0,6,-16,4
O=C(c1cccn2c(=O)c3cc4ccccc4cc3nc12)N1CCN(c2ccccc2)CC1,100*,.,-2,.,-11
Cc1oc(-c2ccc(Cl)cc2)nc1CS(=O)CC(=O)NCc1ccccn1 (configuration not stated),38,1,-1,-12,99*
CS(=O)(=O)N(CC(=O)N1CCCC1)c1cccc(C(F)(F)F)c1,.,-2,.,-2,.
CC(NC(=O)Cn1cc([N+](=O)[O-])cn1)c1ccc(C(C)(C)C)cc1 (configuration not stated),.,-1,.,-14,0
C[n+]1cnn2c1SCC1(COC1)C2,92*,0,-13,-5,-26
CC1=C(C)/C(=N\OC(=O)/C=C/c2ccccc2)C=CC1=O,14,-31,-1,30,87*
CCOc1ccccc1N1CCN(C(=O)CC(C)(C)C)CC1,73*,5,-8,-17,11
NS(=O)(=O)c1ccc(CCNC(=O)COC(=O)c2nc(Cl)ccc2Cl)cc1,.,9,.,-11,-6
Cc1ccc(CNC(=O)CS(=O)Cc2nc(-c3ccccc3F)oc2C)cc1 (configuration not stated),44,2,5,0,96*
COc1ccc(S(=O)(=O)NC(=O)C2(C)CCN2C(=O)CC2CCCC2)cc1 (configuration not stated),.,-2,.,.,.
O=C1C=C(NCc2ccc(Cl)cc2)CC(c2ccco2)C1 (configuration not stated),9,1,10,9,-25
C/C(Cn1cnc([N+](=O)[O-])n1)=N\NC(=O)c1ccc(O)cc1O,33,9,28,-8,5
O=C(/C=C/c1cc[n+](CC(=O)c2ccc3cccc4c3c2CC4)cc1)c1ccc2cccc3c2c1CC3,-98,-13,6,73*,.
CC(=O)c1cccc(Oc2cc(NN3CCCCC3)c([N+](=O)[O-])cc2[N+](=O)[O-])c1,-7,-5,4,-2,93*

# Screening data as filed in PubChem.
